Experiments:
Assay in all cases: DAPPL (digital affinity profiling via proximity ligation, sequencing); 10 mM Tris-HCl pH 7.5, 50 mM NaCl, 1 mM DTT, 4% glycerol, room temperature, 30 min; GST-TFs on glutathione beads, 16-mer random dsDNA library, 0.1% formaldehyde crosslink after washing; high values mean tight binding
FEV = biological target: T1, FEV (Homo sapiens, UniProt Q99581 1-238); settings: protein: recombinant; tags: N-terminal GST; dsDNA, one strand shown
T1 sequence: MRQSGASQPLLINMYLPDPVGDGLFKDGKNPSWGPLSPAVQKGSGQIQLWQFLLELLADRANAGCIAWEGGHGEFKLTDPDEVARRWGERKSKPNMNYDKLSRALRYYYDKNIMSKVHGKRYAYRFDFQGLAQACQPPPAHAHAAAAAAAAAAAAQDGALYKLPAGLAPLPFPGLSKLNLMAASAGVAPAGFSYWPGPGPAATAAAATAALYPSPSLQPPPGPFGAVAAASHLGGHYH
Summary of the method: (§1)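 Binding signal is defined as a hexamer's read frequency for one factor over its frequency for the tag-only sample. To obtain reads, GST-fused human transcription factors were expressed in yeast, captured on glutathione beads, barcoded with DNA and pooled with that sample. Pools met 200 nmole of a 16-mer random double-stranded DNA library in Tris/NaCl/DTT/glycerol buffer for 30 min at room temperature before washing, 0.1% formaldehyde crosslinking, proximity ligation (BsaI/T4 ligase, 1 h, 37 °C), PCR and Illumina NextSeq500 sequencing.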

ETV5 = ETV5 (Homo sapiens, UniProt P41161 1-510); settings: protein: recombinant; tags: N-terminal GST; dsDNA, one strand shown
Chain of ETV5 (P41161 whole entry): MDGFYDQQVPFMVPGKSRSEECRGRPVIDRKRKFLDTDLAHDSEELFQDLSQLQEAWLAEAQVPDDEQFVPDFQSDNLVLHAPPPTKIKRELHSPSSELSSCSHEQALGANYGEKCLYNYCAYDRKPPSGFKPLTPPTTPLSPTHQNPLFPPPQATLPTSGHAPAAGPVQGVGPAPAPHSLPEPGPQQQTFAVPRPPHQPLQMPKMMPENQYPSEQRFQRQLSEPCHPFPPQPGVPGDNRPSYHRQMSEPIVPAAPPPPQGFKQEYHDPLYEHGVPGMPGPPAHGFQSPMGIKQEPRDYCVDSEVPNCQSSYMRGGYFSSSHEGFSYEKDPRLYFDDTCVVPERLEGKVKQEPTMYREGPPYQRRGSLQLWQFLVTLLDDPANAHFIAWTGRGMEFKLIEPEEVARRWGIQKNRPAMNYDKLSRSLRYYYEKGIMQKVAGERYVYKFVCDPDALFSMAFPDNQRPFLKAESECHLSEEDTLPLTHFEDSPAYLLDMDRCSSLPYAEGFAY
Summary of the method: as §1

HSF1 = HSF1 (Homo sapiens, UniProt Q00613 1-529); settings: protein: recombinant; tags: N-terminal GST; chain copies: 3; dsDNA, one strand shown
Chain of HSF1 (Q00613 whole entry): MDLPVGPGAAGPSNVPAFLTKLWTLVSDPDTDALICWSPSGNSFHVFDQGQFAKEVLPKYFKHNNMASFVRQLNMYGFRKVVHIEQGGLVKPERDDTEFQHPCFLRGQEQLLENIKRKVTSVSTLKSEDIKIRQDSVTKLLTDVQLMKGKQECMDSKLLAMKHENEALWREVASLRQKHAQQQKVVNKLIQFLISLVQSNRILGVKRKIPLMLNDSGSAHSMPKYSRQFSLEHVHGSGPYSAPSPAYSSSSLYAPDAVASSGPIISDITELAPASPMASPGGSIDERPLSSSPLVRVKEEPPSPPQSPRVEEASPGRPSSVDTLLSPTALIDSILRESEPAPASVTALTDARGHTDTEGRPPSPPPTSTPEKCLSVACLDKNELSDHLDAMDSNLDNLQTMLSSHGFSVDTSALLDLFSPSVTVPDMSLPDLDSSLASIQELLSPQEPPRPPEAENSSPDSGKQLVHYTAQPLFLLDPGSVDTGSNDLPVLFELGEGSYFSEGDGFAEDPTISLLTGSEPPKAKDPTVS
Summary of the method: as §1

SPIC = biological target: T2, SPIC (Homo sapiens, UniProt Q8N5J4 1-248); settings: protein: recombinant; tags: N-terminal GST; dsDNA, one strand shown
T2 sequence: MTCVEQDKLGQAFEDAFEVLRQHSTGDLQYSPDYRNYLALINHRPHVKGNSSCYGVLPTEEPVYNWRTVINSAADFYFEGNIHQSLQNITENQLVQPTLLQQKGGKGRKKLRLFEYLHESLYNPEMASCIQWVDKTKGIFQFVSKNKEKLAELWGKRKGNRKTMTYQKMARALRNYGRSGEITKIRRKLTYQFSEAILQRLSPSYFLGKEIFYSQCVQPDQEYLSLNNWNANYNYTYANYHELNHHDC
Summary of the method: as §1

ELF4 = ELF4 (Homo sapiens, UniProt Q99607 1-663); settings: protein: recombinant; tags: N-terminal GST; dsDNA, one strand shown
Chain of ELF4 (Q99607 whole entry): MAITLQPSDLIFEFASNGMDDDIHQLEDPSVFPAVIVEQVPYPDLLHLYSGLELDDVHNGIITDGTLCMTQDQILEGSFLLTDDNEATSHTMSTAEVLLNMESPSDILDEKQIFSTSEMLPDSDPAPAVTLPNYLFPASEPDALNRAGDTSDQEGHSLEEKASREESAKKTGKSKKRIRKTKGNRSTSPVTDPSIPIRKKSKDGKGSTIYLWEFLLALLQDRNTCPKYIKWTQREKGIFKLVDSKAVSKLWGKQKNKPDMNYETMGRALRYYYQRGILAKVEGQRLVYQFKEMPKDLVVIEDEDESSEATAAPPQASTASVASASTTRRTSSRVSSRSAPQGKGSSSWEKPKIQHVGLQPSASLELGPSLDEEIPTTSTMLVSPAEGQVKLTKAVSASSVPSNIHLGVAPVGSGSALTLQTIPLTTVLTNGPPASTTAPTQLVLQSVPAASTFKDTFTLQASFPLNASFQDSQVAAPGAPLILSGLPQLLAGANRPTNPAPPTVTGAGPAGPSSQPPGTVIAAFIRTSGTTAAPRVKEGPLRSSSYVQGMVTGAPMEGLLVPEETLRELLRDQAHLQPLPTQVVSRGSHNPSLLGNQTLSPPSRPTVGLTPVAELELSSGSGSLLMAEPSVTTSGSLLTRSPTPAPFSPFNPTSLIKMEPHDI
Summary of the method: as §1

ELK4 = biological target: T3, ELK4 (Homo sapiens, UniProt P28324-2 1-405); settings: protein: recombinant; tags: N-terminal GST; dsDNA, one strand shown
T3 sequence: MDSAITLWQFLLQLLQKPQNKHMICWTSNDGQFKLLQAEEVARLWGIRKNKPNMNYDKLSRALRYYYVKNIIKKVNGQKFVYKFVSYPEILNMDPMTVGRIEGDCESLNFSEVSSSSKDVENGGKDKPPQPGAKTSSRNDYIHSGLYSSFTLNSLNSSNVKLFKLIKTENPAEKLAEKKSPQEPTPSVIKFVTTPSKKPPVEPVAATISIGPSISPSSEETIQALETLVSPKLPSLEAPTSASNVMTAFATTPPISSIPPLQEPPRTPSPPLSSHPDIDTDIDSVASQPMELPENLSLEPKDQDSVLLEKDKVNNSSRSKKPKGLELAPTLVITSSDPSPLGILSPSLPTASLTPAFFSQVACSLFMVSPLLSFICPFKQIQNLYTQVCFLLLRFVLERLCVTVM
Summary of the method: as §1

ETV2 = biological target: T4, ETV2 (Homo sapiens, UniProt O00321 1-342); settings: protein: recombinant; tags: N-terminal GST; dsDNA, one strand shown
T4 sequence: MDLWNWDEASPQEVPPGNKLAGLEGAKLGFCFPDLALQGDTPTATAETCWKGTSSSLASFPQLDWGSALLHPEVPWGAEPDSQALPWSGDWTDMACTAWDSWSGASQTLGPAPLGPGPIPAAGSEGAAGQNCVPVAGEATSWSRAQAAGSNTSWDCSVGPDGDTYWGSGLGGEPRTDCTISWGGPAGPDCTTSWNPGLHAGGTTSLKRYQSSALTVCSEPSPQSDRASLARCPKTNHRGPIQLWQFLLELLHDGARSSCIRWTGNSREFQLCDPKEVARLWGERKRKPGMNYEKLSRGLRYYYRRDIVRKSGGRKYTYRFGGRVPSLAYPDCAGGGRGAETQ
Summary of the method: as §1

ELF3 = biological target: T5, ELF3 (Homo sapiens, UniProt P78545 1-371); settings: protein: recombinant; tags: N-terminal GST; dsDNA, one strand shown
T5 sequence: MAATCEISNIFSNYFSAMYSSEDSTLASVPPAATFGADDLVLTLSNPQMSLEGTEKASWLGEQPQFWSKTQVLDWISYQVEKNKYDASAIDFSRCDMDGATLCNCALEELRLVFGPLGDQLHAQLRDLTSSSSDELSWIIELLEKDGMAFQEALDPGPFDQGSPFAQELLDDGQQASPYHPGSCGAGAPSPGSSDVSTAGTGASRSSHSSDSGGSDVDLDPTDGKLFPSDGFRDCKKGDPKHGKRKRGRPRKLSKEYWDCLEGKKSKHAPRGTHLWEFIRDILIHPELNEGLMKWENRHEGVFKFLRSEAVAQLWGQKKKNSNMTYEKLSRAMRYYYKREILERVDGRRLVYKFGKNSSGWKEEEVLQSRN
Summary of the method: as §1

CRX = CRX (Homo sapiens, UniProt O43186 1-299); settings: protein: recombinant; tags: N-terminal GST; dsDNA, one strand shown
Chain of CRX (O43186 whole entry): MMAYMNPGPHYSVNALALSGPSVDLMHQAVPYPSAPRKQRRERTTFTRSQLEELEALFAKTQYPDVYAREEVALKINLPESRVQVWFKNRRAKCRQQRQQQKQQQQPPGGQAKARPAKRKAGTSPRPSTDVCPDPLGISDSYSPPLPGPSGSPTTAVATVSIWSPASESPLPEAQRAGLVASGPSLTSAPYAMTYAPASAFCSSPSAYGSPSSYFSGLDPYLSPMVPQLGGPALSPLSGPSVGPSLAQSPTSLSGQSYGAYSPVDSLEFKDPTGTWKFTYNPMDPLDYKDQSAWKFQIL
Summary of the method: as §1

ETV1 = ETV1 (Homo sapiens, UniProt P50549 1-477); settings: protein: recombinant; tags: N-terminal GST; dsDNA, one strand shown
Chain of ETV1 (P50549 whole entry): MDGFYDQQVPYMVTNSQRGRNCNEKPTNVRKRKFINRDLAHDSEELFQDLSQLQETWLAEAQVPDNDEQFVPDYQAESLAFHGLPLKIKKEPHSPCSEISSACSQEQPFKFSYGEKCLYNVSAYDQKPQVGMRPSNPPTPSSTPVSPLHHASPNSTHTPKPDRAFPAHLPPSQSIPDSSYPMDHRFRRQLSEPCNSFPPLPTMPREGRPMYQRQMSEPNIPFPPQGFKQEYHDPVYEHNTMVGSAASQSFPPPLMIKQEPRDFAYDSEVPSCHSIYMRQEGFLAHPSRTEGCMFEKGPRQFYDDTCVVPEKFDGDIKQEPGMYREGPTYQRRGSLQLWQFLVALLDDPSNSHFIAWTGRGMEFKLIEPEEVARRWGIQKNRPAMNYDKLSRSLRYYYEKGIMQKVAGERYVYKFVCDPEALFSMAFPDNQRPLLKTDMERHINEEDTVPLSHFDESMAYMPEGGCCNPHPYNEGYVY
Summary of the method: as §1

ERF = biological target: T6, ERF (Homo sapiens, UniProt P50548 1-548); settings: protein: recombinant; tags: N-terminal GST; dsDNA, one strand shown
T6 sequence: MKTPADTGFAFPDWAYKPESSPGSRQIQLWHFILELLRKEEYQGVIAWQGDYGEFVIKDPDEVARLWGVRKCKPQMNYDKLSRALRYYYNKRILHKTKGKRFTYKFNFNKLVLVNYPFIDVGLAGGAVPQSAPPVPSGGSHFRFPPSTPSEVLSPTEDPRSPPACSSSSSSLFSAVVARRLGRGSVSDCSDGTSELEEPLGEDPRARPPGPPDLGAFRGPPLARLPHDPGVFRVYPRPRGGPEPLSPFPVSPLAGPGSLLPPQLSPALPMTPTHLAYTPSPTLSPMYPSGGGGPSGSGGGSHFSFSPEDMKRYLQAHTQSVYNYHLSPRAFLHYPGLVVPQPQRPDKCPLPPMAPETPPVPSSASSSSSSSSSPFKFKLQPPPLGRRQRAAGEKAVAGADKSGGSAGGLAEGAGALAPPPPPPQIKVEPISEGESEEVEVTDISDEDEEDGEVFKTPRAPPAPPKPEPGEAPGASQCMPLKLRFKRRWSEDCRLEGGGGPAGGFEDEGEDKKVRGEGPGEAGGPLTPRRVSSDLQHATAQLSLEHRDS
Summary of the method: as §1

ETV3L = biological target: T7, ETV3L (Homo sapiens, UniProt Q6ZN32 1-361); settings: protein: recombinant; tags: N-terminal GST; dsDNA, one strand shown
T7 sequence: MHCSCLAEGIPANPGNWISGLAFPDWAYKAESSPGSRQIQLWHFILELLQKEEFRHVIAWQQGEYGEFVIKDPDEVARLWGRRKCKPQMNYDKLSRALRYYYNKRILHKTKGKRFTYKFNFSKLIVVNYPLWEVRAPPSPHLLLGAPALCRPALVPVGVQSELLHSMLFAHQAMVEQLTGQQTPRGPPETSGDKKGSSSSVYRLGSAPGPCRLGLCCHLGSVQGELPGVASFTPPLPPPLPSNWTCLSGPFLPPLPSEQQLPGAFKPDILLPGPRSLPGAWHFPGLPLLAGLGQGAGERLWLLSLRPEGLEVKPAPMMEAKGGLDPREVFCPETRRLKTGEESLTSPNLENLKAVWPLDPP
Summary of the method: as §1

ETS2 = biological target: T8, ETS2 (Homo sapiens, UniProt P15036 1-469); settings: protein: recombinant; tags: N-terminal GST; dsDNA, one strand shown
T8 sequence: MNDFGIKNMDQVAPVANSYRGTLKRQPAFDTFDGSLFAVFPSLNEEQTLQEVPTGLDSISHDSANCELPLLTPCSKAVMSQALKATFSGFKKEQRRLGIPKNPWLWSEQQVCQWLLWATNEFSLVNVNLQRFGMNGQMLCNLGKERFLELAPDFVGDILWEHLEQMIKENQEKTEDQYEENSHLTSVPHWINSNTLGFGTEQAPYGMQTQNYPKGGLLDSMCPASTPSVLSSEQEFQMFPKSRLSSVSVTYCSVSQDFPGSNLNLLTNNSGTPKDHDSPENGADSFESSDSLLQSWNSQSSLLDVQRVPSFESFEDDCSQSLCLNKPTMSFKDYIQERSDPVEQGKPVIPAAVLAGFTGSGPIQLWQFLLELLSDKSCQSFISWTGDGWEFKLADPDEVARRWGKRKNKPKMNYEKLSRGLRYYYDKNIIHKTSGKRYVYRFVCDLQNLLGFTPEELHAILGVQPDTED
Summary of the method: as §1

SPDEF = biological target: T9, SPDEF (Homo sapiens, UniProt O95238 1-335); settings: protein: recombinant; tags: N-terminal GST; dsDNA, one strand shown
T9 sequence: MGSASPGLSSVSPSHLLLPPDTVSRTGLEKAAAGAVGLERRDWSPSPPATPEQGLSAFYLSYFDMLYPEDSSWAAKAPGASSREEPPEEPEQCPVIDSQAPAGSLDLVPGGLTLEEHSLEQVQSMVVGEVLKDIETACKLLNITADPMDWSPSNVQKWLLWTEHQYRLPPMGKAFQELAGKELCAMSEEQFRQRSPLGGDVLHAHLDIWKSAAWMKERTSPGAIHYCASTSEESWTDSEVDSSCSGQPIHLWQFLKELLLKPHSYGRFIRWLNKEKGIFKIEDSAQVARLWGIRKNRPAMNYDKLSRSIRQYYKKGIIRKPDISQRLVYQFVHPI
Summary of the method: as §1

ETV7 = biological target: T10, ETV7 (Homo sapiens, UniProt Q9Y603 1-341); settings: protein: recombinant; tags: N-terminal GST; dsDNA, one strand shown
T10 sequence: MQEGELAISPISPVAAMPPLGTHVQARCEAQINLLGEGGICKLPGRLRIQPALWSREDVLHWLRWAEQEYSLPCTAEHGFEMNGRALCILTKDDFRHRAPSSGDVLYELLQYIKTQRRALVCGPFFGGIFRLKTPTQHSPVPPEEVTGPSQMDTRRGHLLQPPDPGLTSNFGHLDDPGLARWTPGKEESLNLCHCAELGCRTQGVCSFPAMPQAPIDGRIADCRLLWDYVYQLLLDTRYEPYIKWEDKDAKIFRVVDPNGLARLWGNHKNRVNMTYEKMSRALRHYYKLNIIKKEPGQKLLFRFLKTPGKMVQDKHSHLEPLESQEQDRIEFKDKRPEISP
Summary of the method: as §1

ELF5 = biological target: T11, ELF5 (Homo sapiens, UniProt Q9UKW6-2 1-255); settings: protein: recombinant; tags: N-terminal GST; dsDNA, one strand shown
T11 sequence: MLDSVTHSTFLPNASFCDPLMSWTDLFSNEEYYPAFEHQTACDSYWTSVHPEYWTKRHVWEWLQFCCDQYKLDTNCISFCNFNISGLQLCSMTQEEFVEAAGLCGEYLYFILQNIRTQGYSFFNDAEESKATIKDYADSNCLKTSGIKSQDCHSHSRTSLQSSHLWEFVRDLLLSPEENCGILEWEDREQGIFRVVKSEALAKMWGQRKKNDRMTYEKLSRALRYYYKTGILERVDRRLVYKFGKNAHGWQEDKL
Summary of the method: as §1

ETV3 = biological target: T12, ETV3 (Homo sapiens, UniProt P41162-2 1-143); settings: protein: recombinant; tags: N-terminal GST; dsDNA, one strand shown
T12 sequence: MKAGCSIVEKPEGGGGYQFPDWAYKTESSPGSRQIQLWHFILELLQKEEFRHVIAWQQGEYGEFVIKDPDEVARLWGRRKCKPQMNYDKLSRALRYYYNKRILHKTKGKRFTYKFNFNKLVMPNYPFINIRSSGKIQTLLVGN
Summary of the method: as §1

ETV6 = ETV6 (Homo sapiens, UniProt P41212 1-452); settings: protein: recombinant; tags: N-terminal GST; dsDNA, one strand shown
Chain of ETV6 (P41212 whole entry): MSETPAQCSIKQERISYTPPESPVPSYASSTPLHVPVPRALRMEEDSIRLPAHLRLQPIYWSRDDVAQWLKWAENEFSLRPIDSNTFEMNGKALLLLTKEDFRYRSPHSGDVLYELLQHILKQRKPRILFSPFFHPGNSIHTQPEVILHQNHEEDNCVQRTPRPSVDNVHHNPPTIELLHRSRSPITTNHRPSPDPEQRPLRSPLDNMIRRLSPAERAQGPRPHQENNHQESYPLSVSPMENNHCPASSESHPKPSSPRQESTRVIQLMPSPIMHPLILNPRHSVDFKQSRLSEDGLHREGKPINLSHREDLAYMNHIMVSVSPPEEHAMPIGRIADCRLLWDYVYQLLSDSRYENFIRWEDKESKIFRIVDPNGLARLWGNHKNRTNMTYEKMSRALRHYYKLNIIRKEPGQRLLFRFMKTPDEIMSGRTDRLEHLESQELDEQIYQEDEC
Summary of the method: as §1

CCCTCC
binding signal (FEV): 1.51 fold enrichment (6-mer frequency, TF over GST control)
binding signal (ETV5): 1.48 fold enrichment (6-mer frequency, TF over GST control)
binding signal (HSF1): 1.22 fold enrichment (6-mer frequency, TF over GST control)
binding signal (SPIC): 1.73 fold enrichment (6-mer frequency, TF over GST control)
binding signal (ELF4): 1.58 fold enrichment (6-mer frequency, TF over GST control)
binding signal (ELK4): 1.38 fold enrichment (6-mer frequency, TF over GST control)
binding signal (ETV2): 1.32 fold enrichment (6-mer frequency, TF over GST control)
binding signal (ELF3): 1.27 fold enrichment (6-mer frequency, TF over GST control)
binding signal (CRX): 1.19 fold enrichment (6-mer frequency, TF over GST control)
binding signal (ETV1): 1.45 fold enrichment (6-mer frequency, TF over GST control)
binding signal (ERF): 1.58 fold enrichment (6-mer frequency, TF over GST control)
binding signal (ETV3L): 1.31 fold enrichment (6-mer frequency, TF over GST control)
binding signal (ETS2): 1.51 fold enrichment (6-mer frequency, TF over GST control)
binding signal (SPDEF): 1.36 fold enrichment (6-mer frequency, TF over GST control)
binding signal (ETV7): 1.37 fold enrichment (6-mer frequency, TF over GST control)
binding signal (ELF5): 1.34 fold enrichment (6-mer frequency, TF over GST control)
binding signal (ETV3): 1.39 fold enrichment (6-mer frequency, TF over GST control)
binding signal (ETV6): 1.4 fold enrichment (6-mer frequency, TF over GST control)
